From PubChem BioAssay (Tox21)
Inconclusive results are not listed. Entries that show only a call come without a potency. Unmarked numbers belong to inactive results. Activity calls are given as the source filed them. The call rests on the fitted dose curve; in most records, active means well fitted activation curve with a large enough effect in the repeat runs; inconclusive means weak or mixed curves; inactive means no such curve, though single readings can be large or run the other way.

Biological target: Aryl hydrocarbon receptor (Homo sapiens) (UniProt P35869)
Assay: qHTS assay to identify small molecule that activate the aryl hydrocarbon receptor (AhR) signaling pathway (AID 743085);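 further: HG2L7.5c1 human HepG2 liver cells with stably integrated DRE-driven firefly reporter; nearly all actives have a fitted effect of over 15% in size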
Settings: HepG2 AhR-luc (HG2L7.5c1), luciferase, 24 h; series mostly up to 70.3 µM; activation: at the top concentration
Excerpt: U.S. Tox21 Program National Center for Advancing Translational Sciences [NCATS] NIH Chemical Genomics Center [NCGC] U.S. Environmental Protection Agency [EPA] National Institutes of Environmental Health Sciences [NIEHS] National Toxicology Program [NTP] U.S. Food and Drug Administration [FDA] Tox21 Assay overview: The Aryl hydrocarbon Receptor (AhR), a member of the family of basic helix-loop-helix transcription factors, is crucial to adaptive responses to environmental changes. AhR mediates cellular responses to environmental pollutants such as aromatic hydrocarbons through induction of phase I and II enzymes but also interacts with other nuclear receptor signaling pathways. A cell based HepG2-AhR-luc assay (HG2L7.5c1 cell line, developed by Dr. Michael S. Denison, University of California at Davis, was used to assess the activation of AhR. HepG2 (human hepatocellular carcinoma) cells were stably transfected with an Ah receptor-responsive firefly luciferase reporter gene plasmid containing 20 dioxin responsive elements and luciferase reporter gene. Increased luciferase activity can be used to identify the compounds that induce AhR activation.
Tox21 Assay Protocol Summary: 4000 cells in 5 uL/well were dispensed into white wall/solid bottom 1536-well plates using a Multidrop Combi (Thermo Fisher Scientific Inc., Waltham, MA) dispenser. After the assay plates were incubated at 37C for 5 h, 23 nL of compound or DMSO vehicle was transferred to the assay plates by a pintool station (Kalypsys, San Diego, CA). The plates were incubated at 37C for 24 hr. After 1 ul/well of CellTiter-Fluor reagent (Promega, Madison, WI) was added into the assay plates using a Flying Reagent Dispenser (FRD) (Aurora Discovery, CA), the assay plates were incubated at 37C for 30 min. The fluorescence intensity in the plates was measured using a ViewLux plate reader (PerkinElmer, Shelton, CT), followed by the addition of 4 uL of ONE-Glo Luciferase Assay reagent (Promega) using an FRD (Aurora Discovery). After the assay plates were incubated at room temperature for 30 min, luminescence intensity was measured using a ViewLux plate reader (Perkin Elmer).

Sequence of Aryl hydrocarbon receptor (Homo sapiens) (P35869 whole entry, looked up): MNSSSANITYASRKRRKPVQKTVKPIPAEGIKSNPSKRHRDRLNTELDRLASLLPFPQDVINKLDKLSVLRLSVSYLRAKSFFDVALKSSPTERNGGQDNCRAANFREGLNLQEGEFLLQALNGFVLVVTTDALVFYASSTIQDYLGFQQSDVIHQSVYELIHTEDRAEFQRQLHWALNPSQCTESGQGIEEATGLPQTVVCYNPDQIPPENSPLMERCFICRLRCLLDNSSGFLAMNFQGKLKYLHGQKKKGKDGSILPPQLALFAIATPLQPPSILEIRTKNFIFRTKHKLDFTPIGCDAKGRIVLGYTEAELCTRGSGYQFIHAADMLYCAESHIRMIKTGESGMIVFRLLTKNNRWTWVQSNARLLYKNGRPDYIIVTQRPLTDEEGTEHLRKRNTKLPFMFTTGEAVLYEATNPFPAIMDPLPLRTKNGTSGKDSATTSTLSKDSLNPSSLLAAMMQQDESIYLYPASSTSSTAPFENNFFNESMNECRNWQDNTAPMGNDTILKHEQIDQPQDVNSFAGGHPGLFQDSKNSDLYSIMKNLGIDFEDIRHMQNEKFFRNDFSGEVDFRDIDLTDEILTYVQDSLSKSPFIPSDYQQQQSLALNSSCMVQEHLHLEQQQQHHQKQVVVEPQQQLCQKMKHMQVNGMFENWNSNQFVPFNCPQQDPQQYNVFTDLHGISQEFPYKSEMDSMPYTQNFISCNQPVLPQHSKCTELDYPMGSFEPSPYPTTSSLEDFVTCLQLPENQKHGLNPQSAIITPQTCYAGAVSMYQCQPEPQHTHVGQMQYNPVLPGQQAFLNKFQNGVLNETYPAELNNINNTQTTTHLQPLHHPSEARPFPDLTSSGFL

| Compound | Potency | activation |
| --- | --- | --- |
| C=CC(=O)NCOCCCC | inactive | – |
| Cc1cc(C)c(O)c(C)c1 | inactive | – |
| CN1CCCC1=O | inactive | – |
| C[Si](C)(C)N[Si](C)(C)C | inactive | – |
| COCN(COC)c1nc(N(COC)COC)nc(N(COC)COC)n1 | inactive | – |
| CC(=O)C(C)C | inactive | – |
| Cc1cccc(C)c1[N+](=O)[O-] | inactive | – |
| NC(N)=S | – | 2.15% |
| Oc1ccc(Cc2ccccc2O)cc1 | – | -0.17% |
| CN=C(NC#N)NCCSCc1nc[nH]c1C | inactive | – |
| CC(CN1c2ccccc2Sc2ccccc21)N(C)C (stereo not given) | inactive | – |
| CC(=O)OC/C=C(\C)CCC=C(C)C | inactive | – |
| OCC(CO)(CO)CO | inactive | – |
| O=c1n(CCCN2CCN(c3cccc(Cl)c3)CC2)nc2ccccn12 | inactive | – |
| O=C(O)C1=NN(c2ccc(S(=O)(=O)O)cc2)C(=O)C1 | inactive | – |
| NC1CCCCC1N (stereo not given) | inactive | – |
| CCCCCCCCCCCCCC(=O)O | inactive | – |
| CC(C)=CCC/C(C)=C/C=O | inactive | – |
| CC(COCC(C)OC(=O)c1ccccc1)OC(=O)c1ccccc1 (stereo not given) | inactive | – |
| Clc1cccc(Cl)c1NC1=NCCN1 | inactive | – |

| Compound | Potency | activation |
| --- | --- | --- |
| CC(C)c1ccc(C(C)C)cc1 | inactive | – |
| CCCOCC(C)O (stereo not given) | inactive | – |
| CC(=O)OC[C@H]1O[C@@](COC(C)=O)(O[C@H]2O[C@H](COC(C)=O)[C@@H](OC(C)=O)[C@H](OC(C)=O)[C@H]2OC(C)=O)[C@@H](OC(C)=O)[C@@H]1OC(C)=O | inactive | – |
| CCN(CC)CCNC(=O)c1ccc(N)cc1 | inactive | – |
| CCCCCC(C)=O | inactive | – |
| O=C1O[C@H]([C@H](O)CO)C(O)=C1O | – | -1.69% |
| OC1CCCCC1 | – | 1.74% |
| CCCCCCCCCCCC(=O)N(C)CC(=O)O | inactive | – |
| CCCCC(CC)COC(=O)c1ccc(C(=O)OCC(CC)CCCC)cc1 (stereo not given) | – | 3.76% |
| O=Cc1ccc(CO)o1 | inactive | – |
| OB(O)O | inactive | – |
| OCC(O)CS (stereo not given) | inactive | – |
| OC[C@H]1O[C@@H](Oc2ccc(O)cc2)[C@H](O)[C@@H](O)[C@@H]1O | inactive | – |
| CCCN(CCC)C(=O)SCC | inactive | – |
| CCOC(=O)c1ccc(O)cc1 | inactive | – |
| O=[N+]([O-])c1cc(C(F)(F)F)ccc1Cl | – | -1.94% |
| CCc1cccc(O)c1 | inactive | – |
| CCc1cccc(CC)c1N | – | -1.36% [at 95 µM] |
| CC(O)CNCC(C)O (stereo not given) | – | -2.14% |
| CCCCC(=O)O | inactive | – |
